# Screening data: PubChem BioAssay, Center for Chemical Genomics, University of Michigan
# Dicer inh: inhibitors of human Dicer processing of pre-microRNA. Q9UPY3. cat-ELCCA pre-miR-21 Dicer processing, chemiluminescence; hits give high values. z-score at 25 µM. 6% of 47,000 active. AID 1347074; in the data active = z-score above about 3, passing the limit was not always enough;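 also: plate controls were vehicle for no effect and no enzyme for full effect; higher signal means more uncleaved substrate so more Dicer inhibition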
# Target sequence (Q9UPY3 whole entry, looked up): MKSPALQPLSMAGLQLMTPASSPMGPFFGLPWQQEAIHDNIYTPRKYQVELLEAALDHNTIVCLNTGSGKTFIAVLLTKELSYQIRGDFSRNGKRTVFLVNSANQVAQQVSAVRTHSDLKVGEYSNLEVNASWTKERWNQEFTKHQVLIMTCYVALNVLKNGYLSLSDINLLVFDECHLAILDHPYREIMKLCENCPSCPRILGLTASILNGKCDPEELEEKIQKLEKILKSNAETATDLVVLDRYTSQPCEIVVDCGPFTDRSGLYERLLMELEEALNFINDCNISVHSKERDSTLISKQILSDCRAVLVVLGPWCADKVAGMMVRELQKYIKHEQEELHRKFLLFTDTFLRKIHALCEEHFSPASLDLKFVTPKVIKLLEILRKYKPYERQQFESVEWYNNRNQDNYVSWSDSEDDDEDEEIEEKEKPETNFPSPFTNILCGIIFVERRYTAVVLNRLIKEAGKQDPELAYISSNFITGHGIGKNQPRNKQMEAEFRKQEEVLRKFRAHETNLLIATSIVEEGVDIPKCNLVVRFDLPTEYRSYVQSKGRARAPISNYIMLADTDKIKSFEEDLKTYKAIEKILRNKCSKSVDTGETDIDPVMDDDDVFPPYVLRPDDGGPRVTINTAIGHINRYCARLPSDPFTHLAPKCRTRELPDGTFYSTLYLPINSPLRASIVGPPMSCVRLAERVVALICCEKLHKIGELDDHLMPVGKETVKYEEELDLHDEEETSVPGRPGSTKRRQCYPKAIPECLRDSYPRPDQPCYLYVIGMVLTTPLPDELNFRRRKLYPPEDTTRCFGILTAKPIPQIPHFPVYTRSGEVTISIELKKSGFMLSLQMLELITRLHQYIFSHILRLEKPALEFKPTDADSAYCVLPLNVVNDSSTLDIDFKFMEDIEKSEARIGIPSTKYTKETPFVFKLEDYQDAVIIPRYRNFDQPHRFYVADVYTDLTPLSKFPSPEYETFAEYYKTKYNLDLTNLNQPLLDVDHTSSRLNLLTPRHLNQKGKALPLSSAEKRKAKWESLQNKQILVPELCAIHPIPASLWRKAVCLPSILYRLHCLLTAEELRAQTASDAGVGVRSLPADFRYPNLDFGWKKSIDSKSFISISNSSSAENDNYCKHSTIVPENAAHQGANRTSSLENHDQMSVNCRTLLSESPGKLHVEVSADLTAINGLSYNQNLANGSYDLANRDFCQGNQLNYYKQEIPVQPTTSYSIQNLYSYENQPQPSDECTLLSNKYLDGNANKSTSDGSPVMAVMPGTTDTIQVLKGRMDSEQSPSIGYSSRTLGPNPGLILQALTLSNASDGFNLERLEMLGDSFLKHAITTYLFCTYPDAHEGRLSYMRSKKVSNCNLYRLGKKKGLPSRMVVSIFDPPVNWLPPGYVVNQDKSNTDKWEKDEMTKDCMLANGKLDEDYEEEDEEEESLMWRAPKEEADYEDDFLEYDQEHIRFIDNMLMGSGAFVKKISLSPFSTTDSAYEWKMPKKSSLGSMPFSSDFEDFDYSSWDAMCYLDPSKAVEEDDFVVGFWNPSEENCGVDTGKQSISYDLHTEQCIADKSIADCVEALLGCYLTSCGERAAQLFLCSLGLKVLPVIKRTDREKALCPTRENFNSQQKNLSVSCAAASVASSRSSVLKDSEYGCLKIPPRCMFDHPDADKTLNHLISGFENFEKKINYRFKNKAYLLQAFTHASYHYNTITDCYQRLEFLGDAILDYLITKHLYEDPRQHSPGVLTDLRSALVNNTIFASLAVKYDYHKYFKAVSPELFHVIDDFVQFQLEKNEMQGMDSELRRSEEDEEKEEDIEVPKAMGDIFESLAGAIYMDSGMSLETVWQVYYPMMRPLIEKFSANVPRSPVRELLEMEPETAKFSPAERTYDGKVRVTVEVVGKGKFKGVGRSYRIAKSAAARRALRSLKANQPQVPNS
# Numbers without * were called inactive. Many of the other results were omitted from the sample, so hits are more common in it than they were.
SMILES,Dicer inh
CN(C)c1ncnc2c1C(c1ccc(Br)cc1)c1c(ncnc1N(C)C)O2,5*
COc1ccc(NC(=O)c2c(NC(=O)COc3ccc(Cl)cc3)sc3c2CCC3)cc1,1
CC(=O)Nc1ccc2nc(NC(C)=O)sc2c1,3.2*
O=C(O)CCCNc1n[nH]c(=O)[nH]c1=O,2.4
Clc1ccccc1-c1ccc(-c2nn3c(-c4ccco4)nnc3s2)o1,0.62
O=C(Nc1cccnc1)C1CC(c2cccc(Br)c2)=NO1 (configuration not stated),12
O=C1CC(c2ccccc2Cl)Cc2nc(NCCc3ccccc3)ncc21 (configuration not stated),-0.73
Cc1onc(-c2c(Cl)cccc2Cl)c1NC(=O)NC(=O)c1c(Cl)cccc1Cl,0.74
COc1ccc(N2CCN(C(=O)c3cc4n(n3)C(C(F)(F)F)CC(c3ccco3)N4)CC2)cc1 (configuration not stated),0.83
NNC(=S)Nc1cc(C(F)(F)F)ccc1Cl,1.9
Cc1ccc(-c2nnc3c4ccccc4c(C)nn23)cc1S(=O)(=O)NC(C)(C)C,1.1
CCc1nnc(NC(=O)c2ccccc2O)s1,4.2*
COc1ccc(Cc2nc(-c3ccc(Cl)cc3)no2)cc1OC,-0.77
C/C(=N\Nc1cc(C(F)(F)F)ccn1)c1ccc(Oc2c(Cl)cncc2Cl)cc1,-0.6
O=S(=O)(Nc1ccccc1N1CCOCC1)c1ccc(-c2ccccn2)s1,4.8*
Cc1cc(NC(=O)c2cc3c(s2)-c2ccccc2CC3)ccc1Br,1
CCc1sc(NC2=NS(=O)(=O)c3ccccc32)nc1-c1ccccc1,-0.27
CS(=O)(=O)c1scc(-c2ccccc2)c1C#N,-1.1
CC(=O)n1nccc1-c1sc(COc2cccc(Cl)c2)nc1C,-0.39
CCOC(=O)C1=C(N)Oc2ccc3ccccc3c2C1c1cccc(O)c1 (configuration not stated),3.5*
Cc1ccc2nc(SCc3nc(-c4cccs4)no3)[nH]c2c1,-0.45
CC1=C(C(=O)OCCc2ccccc2)C(c2ccc3c(c2)OCO3)C2=C(CC(C)(C)CC2=O)N1 (configuration not stated),1.5
Oc1c(C(Nc2ccccc2Cl)c2cccnc2)ccc2cccnc12 (configuration not stated),6.2*
CC(C)(C)/C=N/N/C=C(\C#N)S(=O)(=O)C(C)(C)C,-1.5
CCCCCCSc1nc(O)cc(=O)[nH]1,-3.3
SMILES,Dicer inh
O=c1[nH]c2c(sc3nnc(-c4ccccc4)c(-c4ccccc4)c32)c(=O)n1-c1ccc(Cl)cc1,1.4
CCS(=O)(=O)c1c(S(=O)(=O)CC)c2cc(C(C)(C)C)ccn2c1C(=O)c1ccc(OC)cc1,5*
Cc1nnc(SCc2cc(=O)n3c(nc4ccccc43)[nH]2)s1,-1.9
Cc1ccc2c(N)c(C(=O)c3ccc(-c4ccccc4)cc3)sc2n1,3.2*
c1ccc(Cn2c(NCc3ccco3)nc3ccccc32)cc1,3.7*
COc1ccc(C2C(C(=O)c3cc4ccccc4o3)=C(O)C(=O)N2CCN2CCOCC2)cc1OC (configuration not stated),1.6
O=C(Cn1c2ccccc2n2nc(-c3ccco3)nc12)c1cccs1,-0.24
c1cnc(Nc2nc(-c3cccnc3)cs2)nc1,-0.16
O=C(O)c1cccc2cccc(S(=O)c3ccccc3CO)c12 (configuration not stated),-0.98
CCOC(=O)c1sc(-c2ccccc2)nc1CSc1nnc(SCC2CC2)s1,0.15
COC(=O)c1sc(SCCOC(=O)Nc2ccccc2)c2c1CC(C)(C)CC2=O,-0.91
Cc1nc(SCC(=O)c2ccc(Cl)cc2)[nH]c(=O)c1CCC(C)C,-0.34
Cc1cc(C(=O)NC2(O)C(=O)c3ccccc3C2=O)n(C)n1,-4
COc1ccc(CCN2C(=O)c3cccc4c(Br)ccc(c34)C2=O)cc1OC,-0.82
COc1ccc(/C=C2/C(=O)Nc3ccccc32)cc1,-0.18
CCCc1c(C)nc2ccc(OC)cc2c1SCCC(=O)O,3.5*
Cc1nc(N)nc(C(F)(F)F)c1Br,1.4
CCOC(=O)CN1C(=O)C(O)(CC(=O)c2ccc3c(c2)OCO3)c2ccccc21 (configuration not stated),0.9
C/C(Nc1ccc([N+](=O)[O-])cc1)=C1/CCOC1=O,1.6
Nc1ccc2nc(CCCc3nc4ccccc4s3)[nH]c2c1,-1.4
O=C(Nc1ccc(OC(F)(F)F)cc1)c1c(-c2ccccc2)nnc2ccccc12,29*
CCOC(=O)/C(C#N)=C/c1cn(-c2ccccc2)nc1C,-0.69
CCCn1cnc2ccccc21,-1.1
Fc1ccccc1CSc1nc2ccccc2o1,1.2
Cc1nnc(N2C(=O)C(=O)/C(=C(/O)c3ccccc3)C2c2ccccc2)s1 (configuration not stated),1.5
SMILES,Dicer inh
COc1cc(C2Nc3ccccc3NC3=C2C(=O)CC(c2ccccc2)C3)cc(Br)c1O (configuration not stated),4.9*
Cc1nc2nc(C)c(Cc3ccccc3C)c(=O)n2[nH]1,-0.58
CN(C)/C=N/c1nnc(SCc2ccc(Cl)cc2)s1,0.59
O=c1ccccn1CCOc1ccc(Cl)cc1,1
COC(=O)c1cc(C#N)c(SCC(=O)Nc2cc(Cl)cc(Cl)c2)nc1C(OC)OC,-2.3
O=C(Nc1cccc(C(F)(F)F)c1)N1CCN(C2c3ccccc3-c3ccccc32)CC1,-0.88
CCOC(=O)c1c(NC(C)=O)sc2c(OC(C)=O)c(Br)ccc12,1.3
Cc1cc(O)ccc1Nc1nc(-c2ccccn2)cs1,5.4*
S=C(NNC(=S)NC1CC2CCC1C2)NC1CC2CCC1C2 (configuration not stated),1.9
Cc1ccc(C2CC(C(F)(F)F)n3ncc(C(=O)Nc4ccc5c(c4)OCO5)c3N2)cc1 (configuration not stated),0
CC(C)c1ccc(C2C(C(=O)c3cccs3)=C(O)C(=O)N2CCN2CCOCC2)cc1 (configuration not stated),-0.41
Cc1cc(O)c2c(c1)C(=O)c1cc(O)cc(O)c1C2=O,-0.78
COc1cccc2c1OC(c1cccnc1)N1N=C(c3cc(C)ccc3O)CC21 (configuration not stated),2.3
O=C(Nc1ccccc1)c1cc2sccc2s1,0.23
CCOC(=O)c1c(C)oc(-c2ccccc2)c1S(=O)(=O)N1CCN(c2ncc(C(F)(F)F)cc2Cl)CC1,-2.2
CSc1nc2ccccc2n1CCOc1ccccc1,-1.9
COc1ccc(C(C)=O)cc1CS(=O)(=O)Cc1cc(C(C)=O)ccc1OC,1.1
CC1C(c2ccccc2)OCCN1C(=O)CCC(=O)N1CCOC(c2ccccc2)C1C (configuration not stated),5.6*
Cn1nc(OC(C)(C)C(=O)O)cc1C(F)(F)F,1.4
O=C(NCc1csc2ccccc12)C1CC1,1.8
COc1ccc(Cc2nnc(Nc3ccc(C)cc3)o2)cc1OC,1.6
CCC(C)NC(=O)c1c(OC)ccc([N+](=O)[O-])c1OC (configuration not stated),-0.14
Cn1c(=O)c2c(nc(N/N=C/c3ccccc3)n2Cc2ccccc2)n(C)c1=O,1.2
CCOC(=O)COc1cccc(C(C)=O)c1,2.5
FC(F)(F)c1cccc(NC(=S)NN=C2CCCCCC2)c1,2.3
SMILES,Dicer inh
Cc1onc(-c2c(Cl)cccc2Cl)c1C(=O)Oc1c(Cl)cncc1Cl,-1.5
O=C(Nc1nc(-c2ccccc2)cs1)c1ccc(Cl)cc1,2.2
CCOCC(=O)Nc1cc(C)on1,3.1*
Cc1ccc(-c2c3c(=O)n(C)c(=O)n(C)c3cn2-c2cc(C)c(C)cc2N)cc1,-0.04
Cn1c(=O)c2c(nc(-n3ccnc3)n2Cc2ccc(F)cc2)n(C)c1=O,1.4
CSC1=N/C(=C\c2ccc(Cl)cc2)C(=O)N1Cc1ccc(Cl)cc1,0.77
Cn1ccc(NS(=O)(=O)c2ccc(NS(=O)(=O)c3ccc(Cl)cc3)cc2)n1,17
COc1cccc(CN2CCN(Cc3ccc4c(c3)OCO4)CC2)c1OC,3.5*
CC1CN(C(=S)Nc2cccc(C(F)(F)F)c2)CC(C)O1 (configuration not stated),-0.87
CCCCOC(C)n1ccc(=O)[nH]c1=O (configuration not stated),0.74
CCCCc1cc(C)c2[nH]cc(C(=O)O)c(=O)c2c1,-0.86
